# Assay outcomes deposited in PubChem by several laboratories.
# EphB4 antag – blocks human EphB4 binding to ephrin-B2; AID 720; P54760; EphB4 LBD / TNYL-RAW-Alexa532 peptide, fluorescence polarization; 0.15% of 97,000 active; inhibition, % at 7 µM;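 active = inhibition above the screen-wide mean inhibition plus 3 SD, cut at about 15% in these data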
# ERa SRC1 inh – ER-alpha (human) coactivator binding inhibition | 1.7% of 86,000 active | P03372 | inhibition, % at 25.6 µM | TR-FRET ER-alpha LBD / SRC-1 peptide, estradiol-bound; in the data active = inhibition above about 50%
# Calb biofilm kill – kills Candida albicans biofilms. AID 834. C. albicans biofilm + clotrimazole, Alamar Blue. inhibition, % at 6 µM. 0.14% of 85,000 active;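 active = inhibition above 20%; inactive = inhibition below 20%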;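 also: preformed 24 hr biofilms exposed to compound for 48 hr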
# MT1-MMP txn act – MT1-MMP promoter transcription activation | HT1080 MT1-MMP promoter luciferase reporter, luminescence, overnight; stronger effect = higher value | activation factor at 10 µM | 0.16% of 86,000 active;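 active = activation factor of at least 2 for MT1-MMP transcription at 10 µM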
# ERa SRC1 pot – ER-alpha (human) coactivator binding potentiation; AID 639; P03372; 1.3% of 86,000 active; TR-FRET ERalpha-LBD/SRC-Cy5 coactivator binding, 2 h; 100 = basal binding, no effect; coactivator binding (% of control), % at 25.6 µM; in the data active = activity above about 200%;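 also: binding measured in presence of low estradiol as agonist stimulus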
# ERb SRC1 inh – blocks coactivator binding to human estrogen receptor beta. TR-FRET ER-beta LBD / SRC1-Cy5 peptide binding; receptor agonist-loaded with 1 µM estradiol. inhibition, % at 25.6 µM. 1.3% of 86,000 active. Q92731;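 active = compounds whose percent inhibition of the receptor-coactivator binding signal exceeds about 50% in the single-dose screen, limit read from the data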
# A number is an active result; 0 = inactive; - = no result given; [ ] = dose if it differs, or a comment. Rows were chosen to be rich in hits. Some 3.2% of all compounds tested hit in one or more screens of this group.
SMILES,EphB4 antag,ERa SRC1 inh,Calb biofilm kill,MT1-MMP txn act,ERa SRC1 pot,ERb SRC1 inh
CCOC(=O)c1sc(NC(=S)NC(=O)CC(C)C)cc1C,0,-,-,-,-,-
COc1ccc(CCn2c(C)cc(C(=O)CSc3nnc(N)s3)c2C)cc1,16,0,0,0,0,0
CCN(CC)c1ccc(NC(=O)c2cccnc2)c(C)c1,0,0,0,0,0,0
O=C(Cc1ccccc1)Nc1c(C(=O)N2CCOCC2)cnn1-c1ccccc1,0,0,0,0,0,0
CCOC(=O)N1CCC(NC(=O)c2cccn3c(=O)c4cc(Br)ccc4nc23)CC1,0,60[fluorescence artefact?],0,0,288[fluorescence artefact?],0
CCCCNC(=O)CC1SC(=NCC)N(CC)C1=O (stereo not drawn),0,0,0,0,0,0
O=C(COc1ccc(S(=O)(=O)N2CCc3ccccc32)cc1Cl)NCc1ccccn1,0,0,0,0,0,0
CC1=Nc2ccccc2/C1=C\c1nc(-c2ccc(C(F)(F)F)cc2)oc1O,25,0,0,0,0,0
CCc1nnc(NC(=O)CSc2nnc3scc(-c4ccc(C)cc4)n23)s1,0,0,0,0,0,0
Cc1ccc(-c2cc(C(=O)NCCCn3ccnc3)c3cc(Br)ccc3n2)o1,0,88[fluorescence artefact?],0,0,0,0
O=C(CSc1nc2c([nH]c3ccccc32)c(=O)n1-c1cccc(Cl)c1)N1CCOCC1,0,91[fluorescence artefact?],0,0,0,73[fluorescence artefact?]
Cc1cccc(NC(=O)Cc2ccc(F)cc2)c1,0,0,0,0,0,0
COC(=O)c1nn(-c2ccccc2)c(Cl)c1/C=N/OCc1ccc(C)cc1,0,-,-,-,-,-
Cc1ccc(C)c(NC(=O)CSc2nnc(-c3ccco3)o2)c1,-,0,0,0,0,0
COC(=O)c1ccc2c(=O)n(CCCCCC(=O)NCc3ccccn3)c(=O)[nH]c2c1,0,0,0,0,0,0
O=C(NCCCN1CCc2ccccc2C1)C1CCN(c2nnc(-n3cccc3)s2)CC1,-,72[fluorescence artefact?],0,-,0,0
COc1ccccc1NC(=O)CSc1ncn[nH]1,0,0,-,0,0,0
C[C@@H]1C=C[C@](Cc2ccccc2)(C(=O)NCCCNc2ncc(C(F)(F)F)cc2Cl)N1C(=O)c1ccccc1,-,-,-,0,-,-
CCOC(=O)C1=C(C)OC(N)=C(C#N)C1c1ccoc1 (stereo not drawn),-,0,0,0,0,0
Cc1cccc(Nc2nc(-c3cccs3)cs2)n1,0,0,0,2.3,0,0
CN(C)c1ccc(-c2nn3c(-c4ccccc4Cl)nnc3s2)cc1,0,72[fluorescence artefact?],0,0,0,0
C=CCn1c(-c2ccoc2)n[nH]c1=S,0,0,0,0,0,0
O=C(Nc1nnc(-c2ccco2)s1)c1ccccc1,-,0,0,0,0,0
COc1ccc(-c2nc3c(Br)c(N)c(Br)cc3o2)cc1,0,0,0,0,0,0
O=C(CN1C(=O)CCSc2ccccc21)Nc1ccc2c(c1)OCO2,-,0,0,0,0,0
SMILES,EphB4 antag,ERa SRC1 inh,Calb biofilm kill,MT1-MMP txn act,ERa SRC1 pot,ERb SRC1 inh
CCn1c(CSc2nccn2C)nc2cc(C(=O)O)ccc21,15,0,-,0,0,0
CCCC1C2CN(C(C)C)CC=C2C(C#N)=C(N)C1(C#N)C#N (stereo not drawn),0,0,0,0,0,0
CCOC(=O)CSc1nc2cc3c(cc2cc1C#N)OCO3,0,0,0,0,0,0
CCOC(=O)C(CC)n1nc(C)n2c(cc3sccc32)c1=O (stereo not drawn),-,0,0,0,0,0
Cc1noc(C)c1CSCC(=O)OCC(=O)Nc1sccc1C#N,0,55[fluorescence artefact?],0,0,0,54
COc1nc(C)nc(NC(=O)NS(=O)(=O)c2ccc(C)cc2)n1,0,0,0,-,0,51[fluorescence artefact?]
Cc1cc2nc(C)n(CCCNC(=O)Nc3cccc4ccccc34)c2cc1C,0,50.7[fluorescence artefact?],0,0,0,0
O=C(NCC1CCCO1)C1C2C=CC3(CN(Cc4cccs4)C(=O)C13)O2 (stereo not drawn),0,0,0,0,0,0
CCOc1ccc(NC(=O)NCCCn2c(C)nc3cc(C)c(C)cc32)cc1,0,0,0,0,0,0
COc1cc(S(=O)(=O)NC(C)C)ccc1Cl,0,65[fluorescence artefact?],0,0,0,0
N#Cc1c2n(c(=S)n(-c3ccccn3)c1=O)CCCCC2,0,0,0,0,0,52.0[fluorescence artefact?]
CCOC(=O)c1[nH]c(C)c(/C(O)=C2\C(=O)C(=O)N(CCN(C)C)C2c2ccncc2)c1C (stereo not drawn),0,0,0,0,0,0
